Consider one sequence from article PMC7862700, “An all-to-all approach to the identification of sequence-specific readers for epigenetic DNA modifications on cytosine”.

What all share (test): DAPPL (digital affinity profiling via proximity ligation, sequencing); 10 mM Tris-HCl pH 7.5, 50 mM NaCl, 1 mM DTT, 4% glycerol, room temperature, 30 min; GST-TFs on glutathione beads, 16-mer random dsDNA library, 0.1% formaldehyde crosslink after washing; high values mean tight binding
In one assay the target is T1, FLI1 (Homo sapiens, UniProt Q01543 1-452).
T1 sequence: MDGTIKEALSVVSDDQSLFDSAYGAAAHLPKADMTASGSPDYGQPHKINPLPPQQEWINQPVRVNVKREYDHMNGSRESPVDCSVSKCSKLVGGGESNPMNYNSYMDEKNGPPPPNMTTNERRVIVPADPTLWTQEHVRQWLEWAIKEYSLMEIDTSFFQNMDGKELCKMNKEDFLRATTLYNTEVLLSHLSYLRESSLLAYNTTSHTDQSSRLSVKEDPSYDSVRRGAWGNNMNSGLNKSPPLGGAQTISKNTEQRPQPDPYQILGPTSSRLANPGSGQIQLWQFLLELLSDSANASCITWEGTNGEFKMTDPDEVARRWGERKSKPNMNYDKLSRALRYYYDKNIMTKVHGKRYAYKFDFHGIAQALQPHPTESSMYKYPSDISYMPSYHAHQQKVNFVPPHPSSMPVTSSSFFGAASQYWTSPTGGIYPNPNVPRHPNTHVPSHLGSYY
Conditions: protein: recombinant; tags: N-terminal GST; dsDNA, one strand shown. The gist of the method:
(§1)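 After expression in yeast as GST fusions, human transcription factors were bound to glutathione beads, DNA-barcoded and mixed with a tag-only sample. The pools were incubated with 200 nmole of a 16-mer random double-stranded DNA library in Tris/NaCl/DTT/glycerol buffer (30 min, room temperature), washed and crosslinked with 0.1% formaldehyde. Proximity ligation with BsaI/T4 ligase ran for 1 h at 37 °C, before PCR amplification and sequencing on an Illumina NextSeq500. Binding signal is a hexamer's read frequency for a factor divided by its frequency for the tag-only sample.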

For another assay, the target named is T2, ELK1 (Homo sapiens, UniProt P19419 1-428).
T2 sequence: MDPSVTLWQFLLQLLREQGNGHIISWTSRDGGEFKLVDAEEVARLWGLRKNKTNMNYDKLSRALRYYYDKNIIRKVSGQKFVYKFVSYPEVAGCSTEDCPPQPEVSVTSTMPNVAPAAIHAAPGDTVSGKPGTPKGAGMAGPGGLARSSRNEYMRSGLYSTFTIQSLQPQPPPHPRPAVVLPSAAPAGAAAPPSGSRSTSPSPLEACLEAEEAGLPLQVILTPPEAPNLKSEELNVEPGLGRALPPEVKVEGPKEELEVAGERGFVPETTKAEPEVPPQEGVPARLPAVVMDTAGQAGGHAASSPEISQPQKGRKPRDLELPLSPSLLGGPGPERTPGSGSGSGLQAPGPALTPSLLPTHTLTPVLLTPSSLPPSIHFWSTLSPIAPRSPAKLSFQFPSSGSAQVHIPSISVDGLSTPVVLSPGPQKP
Conditions: protein: recombinant; tags: N-terminal GST; dsDNA, one strand shown. The gist of the method:
as §1

A further assay deals with T3, GABPA (Homo sapiens, UniProt Q06546 1-454).
T3 sequence: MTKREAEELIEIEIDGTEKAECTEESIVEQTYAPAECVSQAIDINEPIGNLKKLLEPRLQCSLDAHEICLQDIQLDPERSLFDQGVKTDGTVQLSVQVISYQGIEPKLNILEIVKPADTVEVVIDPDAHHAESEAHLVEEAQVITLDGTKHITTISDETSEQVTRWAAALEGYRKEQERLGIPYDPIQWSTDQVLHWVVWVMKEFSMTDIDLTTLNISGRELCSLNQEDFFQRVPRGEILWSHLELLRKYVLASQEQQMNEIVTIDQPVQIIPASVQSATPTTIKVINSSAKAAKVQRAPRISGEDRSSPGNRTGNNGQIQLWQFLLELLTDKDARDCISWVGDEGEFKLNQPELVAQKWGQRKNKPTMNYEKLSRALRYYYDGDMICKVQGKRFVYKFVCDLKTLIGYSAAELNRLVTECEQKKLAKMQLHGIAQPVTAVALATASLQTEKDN
The following applies: protein: recombinant; tags: N-terminal GST; dsDNA, one strand shown. The gist of the method: as §1

Another assay concerns the target T4, ERG (Homo sapiens, UniProt P11308 1-479).
T4 sequence: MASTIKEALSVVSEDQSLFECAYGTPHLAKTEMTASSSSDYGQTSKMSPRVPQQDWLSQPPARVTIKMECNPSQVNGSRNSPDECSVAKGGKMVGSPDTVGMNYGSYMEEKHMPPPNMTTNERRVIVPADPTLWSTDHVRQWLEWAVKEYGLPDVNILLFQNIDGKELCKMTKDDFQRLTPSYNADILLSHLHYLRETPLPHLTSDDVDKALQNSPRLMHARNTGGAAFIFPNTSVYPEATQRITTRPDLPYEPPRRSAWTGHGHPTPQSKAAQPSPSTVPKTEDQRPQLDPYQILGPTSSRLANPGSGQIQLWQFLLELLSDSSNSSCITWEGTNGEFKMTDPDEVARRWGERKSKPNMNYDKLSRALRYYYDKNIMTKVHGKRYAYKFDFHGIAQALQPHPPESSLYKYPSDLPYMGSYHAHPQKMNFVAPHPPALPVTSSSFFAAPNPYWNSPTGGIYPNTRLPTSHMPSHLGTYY
The following applies: protein: recombinant; tags: N-terminal GST; dsDNA, one strand shown. The gist of the method: as §1

The next assay deals with ELF1 (Homo sapiens, UniProt P32519 1-619). The following applies: protein: recombinant; tags: N-terminal GST; dsDNA, one strand shown. The gist of the method: as §1
Chain of ELF1 (P32519 whole entry): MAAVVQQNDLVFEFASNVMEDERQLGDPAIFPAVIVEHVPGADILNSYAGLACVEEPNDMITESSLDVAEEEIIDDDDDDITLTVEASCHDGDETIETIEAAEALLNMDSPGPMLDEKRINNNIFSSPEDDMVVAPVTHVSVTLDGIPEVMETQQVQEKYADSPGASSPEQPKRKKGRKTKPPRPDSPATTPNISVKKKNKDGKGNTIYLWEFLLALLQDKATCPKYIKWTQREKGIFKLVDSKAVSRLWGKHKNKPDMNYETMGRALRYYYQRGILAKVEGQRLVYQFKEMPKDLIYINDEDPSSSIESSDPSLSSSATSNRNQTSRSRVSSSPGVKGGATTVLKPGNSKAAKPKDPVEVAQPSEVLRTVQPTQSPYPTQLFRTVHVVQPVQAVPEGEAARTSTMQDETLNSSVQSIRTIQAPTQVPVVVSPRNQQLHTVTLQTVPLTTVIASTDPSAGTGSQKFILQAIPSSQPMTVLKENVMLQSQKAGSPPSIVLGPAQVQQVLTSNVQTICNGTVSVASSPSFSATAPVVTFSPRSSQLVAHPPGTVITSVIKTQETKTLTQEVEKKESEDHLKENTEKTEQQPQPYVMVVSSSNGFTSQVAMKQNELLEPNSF
The next assay concerns the target T5, EHF (Homo sapiens, UniProt Q9NZC4 1-300).
T5 sequence: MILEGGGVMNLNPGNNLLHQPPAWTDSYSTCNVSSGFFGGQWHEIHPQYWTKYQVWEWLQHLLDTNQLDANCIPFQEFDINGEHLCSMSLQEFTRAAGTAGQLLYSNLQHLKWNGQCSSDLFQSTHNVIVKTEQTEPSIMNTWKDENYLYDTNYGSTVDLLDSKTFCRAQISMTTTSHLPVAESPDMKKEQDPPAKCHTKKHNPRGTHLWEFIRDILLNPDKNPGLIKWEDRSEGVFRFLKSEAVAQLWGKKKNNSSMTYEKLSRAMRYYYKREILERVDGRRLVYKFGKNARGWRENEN
The following applies: protein: recombinant; tags: N-terminal GST; dsDNA, one strand shown. The gist of the method: as §1

A further assay addresses SPI1 (Homo sapiens, UniProt P17947 1-270). The following applies: protein: recombinant; tags: N-terminal GST; dsDNA, one strand shown. The gist of the method: as §1
The next assay deals with SPIB (Homo sapiens, UniProt Q01892 1-262). Conditions: protein: recombinant; tags: N-terminal GST; dsDNA, one strand shown. The gist of the method:
as §1

The next assay has as its target T6, ELK3 (Homo sapiens, UniProt P41970 1-407).
T6 sequence: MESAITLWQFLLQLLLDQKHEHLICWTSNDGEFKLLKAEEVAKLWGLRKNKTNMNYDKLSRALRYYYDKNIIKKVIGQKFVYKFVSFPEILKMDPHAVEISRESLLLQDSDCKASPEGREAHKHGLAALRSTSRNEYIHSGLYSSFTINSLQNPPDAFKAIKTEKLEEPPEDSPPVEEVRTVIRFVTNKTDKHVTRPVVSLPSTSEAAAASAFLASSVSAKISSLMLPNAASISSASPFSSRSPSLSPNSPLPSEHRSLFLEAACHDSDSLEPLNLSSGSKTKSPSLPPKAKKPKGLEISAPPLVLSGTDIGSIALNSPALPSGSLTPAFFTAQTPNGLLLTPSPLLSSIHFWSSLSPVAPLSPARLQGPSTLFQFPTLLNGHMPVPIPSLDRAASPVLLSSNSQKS
The following applies: protein: recombinant; tags: N-terminal GST; dsDNA, one strand shown. The gist of the method:
as §1

A further assay has as its target T7, FEV (Homo sapiens, UniProt Q99581 1-238).
T7 sequence: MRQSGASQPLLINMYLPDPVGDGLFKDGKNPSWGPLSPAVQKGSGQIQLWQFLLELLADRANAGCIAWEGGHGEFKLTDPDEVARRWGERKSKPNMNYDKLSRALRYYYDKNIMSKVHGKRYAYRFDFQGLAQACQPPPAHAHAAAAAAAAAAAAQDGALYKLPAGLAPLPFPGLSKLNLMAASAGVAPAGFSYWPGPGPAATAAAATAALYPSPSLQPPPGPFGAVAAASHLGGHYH
The following applies: protein: recombinant; tags: N-terminal GST; dsDNA, one strand shown. The gist of the method: as §1

The target in another assay is ETV5 (Homo sapiens, UniProt P41161 1-510). Conditions: protein: recombinant; tags: N-terminal GST; dsDNA, one strand shown. The gist of the method:
as §1

Another assay concerns the target HSF1 (Homo sapiens, UniProt Q00613 1-529). The following applies: protein: recombinant; tags: N-terminal GST; chain copies: 3; dsDNA, one strand shown. The gist of the method:
as §1

The target in the next assay is T8, SPIC (Homo sapiens, UniProt Q8N5J4 1-248).
T8 sequence: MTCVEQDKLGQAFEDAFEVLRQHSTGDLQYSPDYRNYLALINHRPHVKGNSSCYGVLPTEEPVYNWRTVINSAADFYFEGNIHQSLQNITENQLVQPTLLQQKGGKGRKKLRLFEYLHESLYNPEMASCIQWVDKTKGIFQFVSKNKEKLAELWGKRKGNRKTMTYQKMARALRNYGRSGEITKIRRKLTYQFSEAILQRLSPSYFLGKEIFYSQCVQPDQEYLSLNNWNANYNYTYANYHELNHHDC
The following applies: protein: recombinant; tags: N-terminal GST; dsDNA, one strand shown. The gist of the method:
as §1

The next assay addresses ELF4 (Homo sapiens, UniProt Q99607 1-663). The following applies: protein: recombinant; tags: N-terminal GST; dsDNA, one strand shown. The gist of the method:
as §1

In another assay the target is T9, ELK4 (Homo sapiens, UniProt P28324-2 1-405).
T9 sequence: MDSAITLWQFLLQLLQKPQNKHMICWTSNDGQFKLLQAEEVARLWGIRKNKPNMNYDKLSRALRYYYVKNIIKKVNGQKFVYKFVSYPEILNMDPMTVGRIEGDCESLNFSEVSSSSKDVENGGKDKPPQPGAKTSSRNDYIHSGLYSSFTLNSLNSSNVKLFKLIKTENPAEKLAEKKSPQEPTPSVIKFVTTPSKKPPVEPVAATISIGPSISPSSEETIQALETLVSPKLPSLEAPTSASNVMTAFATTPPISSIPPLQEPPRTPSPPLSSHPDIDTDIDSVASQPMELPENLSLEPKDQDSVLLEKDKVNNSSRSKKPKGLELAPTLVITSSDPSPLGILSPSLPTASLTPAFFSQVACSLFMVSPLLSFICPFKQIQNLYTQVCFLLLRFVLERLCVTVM
The following applies: protein: recombinant; tags: N-terminal GST; dsDNA, one strand shown. The gist of the method:
as §1

A further assay deals with T10, ETV2 (Homo sapiens, UniProt O00321 1-342).
T10 sequence: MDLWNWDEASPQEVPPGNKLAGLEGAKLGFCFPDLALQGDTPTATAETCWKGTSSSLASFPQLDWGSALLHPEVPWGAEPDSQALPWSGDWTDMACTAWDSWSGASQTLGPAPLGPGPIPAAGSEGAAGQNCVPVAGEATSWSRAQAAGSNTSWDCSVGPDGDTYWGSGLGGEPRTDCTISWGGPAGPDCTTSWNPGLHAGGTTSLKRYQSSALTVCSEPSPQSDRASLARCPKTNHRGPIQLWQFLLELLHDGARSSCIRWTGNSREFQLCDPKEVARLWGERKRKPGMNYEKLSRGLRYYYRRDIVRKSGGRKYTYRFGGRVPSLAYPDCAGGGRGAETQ
Conditions: protein: recombinant; tags: N-terminal GST; dsDNA, one strand shown. The gist of the method:
as §1

The next assay deals with T11, ELF3 (Homo sapiens, UniProt P78545 1-371).
T11 sequence: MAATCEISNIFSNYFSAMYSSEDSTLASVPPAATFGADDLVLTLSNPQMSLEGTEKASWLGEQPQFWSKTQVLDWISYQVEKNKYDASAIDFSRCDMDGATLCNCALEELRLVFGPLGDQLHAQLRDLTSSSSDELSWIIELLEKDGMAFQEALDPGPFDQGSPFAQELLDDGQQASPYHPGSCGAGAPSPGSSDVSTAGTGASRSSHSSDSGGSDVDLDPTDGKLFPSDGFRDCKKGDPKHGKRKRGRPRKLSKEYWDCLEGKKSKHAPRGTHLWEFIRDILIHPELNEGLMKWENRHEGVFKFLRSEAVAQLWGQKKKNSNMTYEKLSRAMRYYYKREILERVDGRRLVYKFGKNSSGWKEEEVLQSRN
Conditions: protein: recombinant; tags: N-terminal GST; dsDNA, one strand shown. The gist of the method:
as §1

A further assay addresses CRX (Homo sapiens, UniProt O43186 1-299). Conditions: protein: recombinant; tags: N-terminal GST; dsDNA, one strand shown. The gist of the method:
as §1

The target of the next assay is ETV1 (Homo sapiens, UniProt P50549 1-477). The following applies: protein: recombinant; tags: N-terminal GST; dsDNA, one strand shown. The gist of the method:
as §1

Chain of SPIB (Q01892 whole entry): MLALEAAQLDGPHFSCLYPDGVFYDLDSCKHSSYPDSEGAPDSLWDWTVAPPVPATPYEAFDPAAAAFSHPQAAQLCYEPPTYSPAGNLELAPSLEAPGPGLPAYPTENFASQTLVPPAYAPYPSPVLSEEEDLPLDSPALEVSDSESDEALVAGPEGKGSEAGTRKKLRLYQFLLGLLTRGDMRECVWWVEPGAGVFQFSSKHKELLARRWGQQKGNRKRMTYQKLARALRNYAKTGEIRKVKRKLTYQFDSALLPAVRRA
Chain of ELF4 (Q99607 whole entry): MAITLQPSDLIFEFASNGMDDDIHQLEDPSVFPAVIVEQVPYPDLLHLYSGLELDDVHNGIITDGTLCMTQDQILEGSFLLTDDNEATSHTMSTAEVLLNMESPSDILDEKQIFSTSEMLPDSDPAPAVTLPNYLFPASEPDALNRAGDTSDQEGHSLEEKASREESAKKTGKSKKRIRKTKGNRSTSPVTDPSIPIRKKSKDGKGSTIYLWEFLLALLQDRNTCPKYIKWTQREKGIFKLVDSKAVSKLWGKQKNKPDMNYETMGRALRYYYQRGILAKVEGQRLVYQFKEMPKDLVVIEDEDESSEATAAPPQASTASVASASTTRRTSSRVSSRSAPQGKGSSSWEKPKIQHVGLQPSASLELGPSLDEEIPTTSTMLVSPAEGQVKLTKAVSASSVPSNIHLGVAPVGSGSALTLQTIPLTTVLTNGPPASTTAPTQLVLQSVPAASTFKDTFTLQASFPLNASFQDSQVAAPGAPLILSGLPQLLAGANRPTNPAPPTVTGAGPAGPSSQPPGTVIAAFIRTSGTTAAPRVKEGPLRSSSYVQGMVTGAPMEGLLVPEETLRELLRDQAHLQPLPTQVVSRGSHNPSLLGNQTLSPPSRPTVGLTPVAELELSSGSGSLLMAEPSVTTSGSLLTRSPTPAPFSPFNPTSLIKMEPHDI
Chain of ETV1 (P50549 whole entry): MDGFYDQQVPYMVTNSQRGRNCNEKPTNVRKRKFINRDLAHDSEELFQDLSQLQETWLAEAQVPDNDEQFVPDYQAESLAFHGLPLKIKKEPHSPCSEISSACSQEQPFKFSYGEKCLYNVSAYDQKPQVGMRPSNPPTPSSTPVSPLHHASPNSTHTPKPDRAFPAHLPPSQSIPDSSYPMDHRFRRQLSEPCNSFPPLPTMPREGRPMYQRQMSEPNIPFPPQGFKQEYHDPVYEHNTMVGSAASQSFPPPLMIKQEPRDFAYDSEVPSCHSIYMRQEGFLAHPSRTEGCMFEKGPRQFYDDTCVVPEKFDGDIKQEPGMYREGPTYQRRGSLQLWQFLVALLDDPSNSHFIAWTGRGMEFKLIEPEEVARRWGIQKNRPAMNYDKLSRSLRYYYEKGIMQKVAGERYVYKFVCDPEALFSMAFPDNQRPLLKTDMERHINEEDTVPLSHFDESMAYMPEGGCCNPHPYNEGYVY
Chain of CRX (O43186 whole entry): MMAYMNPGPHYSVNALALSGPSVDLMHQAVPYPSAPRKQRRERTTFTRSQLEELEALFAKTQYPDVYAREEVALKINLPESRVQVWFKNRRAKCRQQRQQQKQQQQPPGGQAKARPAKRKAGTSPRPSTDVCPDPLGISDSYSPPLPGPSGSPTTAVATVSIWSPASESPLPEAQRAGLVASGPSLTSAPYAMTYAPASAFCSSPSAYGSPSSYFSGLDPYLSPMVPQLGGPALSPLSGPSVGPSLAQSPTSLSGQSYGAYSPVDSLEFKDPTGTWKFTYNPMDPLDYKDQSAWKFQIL
Chain of ETV5 (P41161 whole entry): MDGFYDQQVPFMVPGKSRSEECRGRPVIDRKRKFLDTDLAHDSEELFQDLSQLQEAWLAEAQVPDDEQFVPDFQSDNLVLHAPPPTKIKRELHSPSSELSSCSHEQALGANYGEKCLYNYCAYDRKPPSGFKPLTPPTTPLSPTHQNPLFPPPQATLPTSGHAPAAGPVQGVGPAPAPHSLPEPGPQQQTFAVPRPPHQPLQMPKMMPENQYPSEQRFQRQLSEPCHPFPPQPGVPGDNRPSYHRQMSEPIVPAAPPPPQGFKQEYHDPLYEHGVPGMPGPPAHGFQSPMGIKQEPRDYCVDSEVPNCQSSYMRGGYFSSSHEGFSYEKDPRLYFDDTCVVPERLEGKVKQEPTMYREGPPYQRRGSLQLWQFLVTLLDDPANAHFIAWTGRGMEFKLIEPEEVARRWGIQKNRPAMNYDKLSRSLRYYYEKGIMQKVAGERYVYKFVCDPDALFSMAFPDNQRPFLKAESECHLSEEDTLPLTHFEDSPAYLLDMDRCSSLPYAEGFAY
Chain of HSF1 (Q00613 whole entry): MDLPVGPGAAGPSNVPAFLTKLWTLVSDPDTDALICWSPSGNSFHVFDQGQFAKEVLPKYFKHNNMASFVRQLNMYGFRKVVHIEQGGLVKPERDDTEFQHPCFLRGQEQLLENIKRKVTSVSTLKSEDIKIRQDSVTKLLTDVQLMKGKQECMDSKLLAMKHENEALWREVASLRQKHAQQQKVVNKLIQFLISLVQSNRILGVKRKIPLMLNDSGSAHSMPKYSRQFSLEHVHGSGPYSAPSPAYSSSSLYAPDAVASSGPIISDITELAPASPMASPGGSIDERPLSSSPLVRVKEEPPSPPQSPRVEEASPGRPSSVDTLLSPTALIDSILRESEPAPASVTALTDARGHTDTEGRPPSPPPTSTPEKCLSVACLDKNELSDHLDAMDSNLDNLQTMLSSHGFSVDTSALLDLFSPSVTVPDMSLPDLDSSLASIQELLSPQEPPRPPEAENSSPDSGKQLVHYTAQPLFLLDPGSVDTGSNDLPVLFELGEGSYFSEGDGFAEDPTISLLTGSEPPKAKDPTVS

Consider ACATTC, for which the binding signal with FLI1 was 1.41 fold enrichment (6-mer frequency, TF over GST control); in the assay with ELK1, 1.32 fold enrichment (6-mer frequency, TF over GST control); with GABPA, 1.31 fold enrichment (6-mer frequency, TF over GST control); with ERG it was 1.23 fold enrichment (6-mer frequency, TF over GST control); with ELF1 it was 1.37 fold enrichment (6-mer frequency, TF over GST control); with EHF it was 1.25 fold enrichment (6-mer frequency, TF over GST control). The binding signal with SPI1 is 1.24 fold enrichment (6-mer frequency, TF over GST control); in the assay with SPIB, 1.23 fold enrichment (6-mer frequency, TF over GST control); in the assay with ELK3, 1.35 fold enrichment (6-mer frequency, TF over GST control); with FEV, 1.21 fold enrichment (6-mer frequency, TF over GST control); with ETV5, 1.39 fold enrichment (6-mer frequency, TF over GST control); with HSF1, 2.56 fold enrichment (6-mer frequency, TF over GST control). Moreover, the binding signal with SPIC was 1.22 fold enrichment (6-mer frequency, TF over GST control); with ELF4, 1.32 fold enrichment (6-mer frequency, TF over GST control); in the assay with ELK4, 1.22 fold enrichment (6-mer frequency, TF over GST control); with ETV2, 1.23 fold enrichment (6-mer frequency, TF over GST control); with ELF3 it was 1.31 fold enrichment (6-mer frequency, TF over GST control); with CRX it was 1.4 fold enrichment (6-mer frequency, TF over GST control). The binding signal with ETV1 was 1.29 fold enrichment (6-mer frequency, TF over GST control).
